30 compounds from PubChem BioAssay (NCI) can be followed below.

Common to all, as to experiment: NCI-60 one-dose screen, 48 h (100 = growth as untreated, 0 = no growth, -100 = all killed)
Holding throughout (conditions): 10 µM

Assay [1] has as its system NCI-H23 lung.
In assay [2] the test system is NCI-H226 lung.
Assay [3] deals with NCI-H322M lung.
For assay [4], the system named is HOP-62 NSCLC.
In assay [5] the test system is NCI-H460 lung.
In assay [6] the test system is NCI-H522 lung.
The test system of assay [7] is A549/ATCC NSCLC.
In assay [8] the test system is 786-0 renal.
Assay [9] has as its system COLO 205 colon.
Assay [10] relates to HOP-92 NSCLC.

About 83,000 compounds went through this panel and 20% of them were active in at least one assay; those are over-represented in the sample as a whole.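 Assay: single dose, 48 h. Readout: percent growth (0 = no net growth; negative = cell death). Active: <10.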 Values without a mark were called inactive. Active and inactive are the calls of the source.

On to `Cc1cc(C(C)(C)CC(C)(C)C)ccc1OCCOCC[N+](C)(C)Cc1ccccc1`, for which the growth was -20% (active) in [1]; -18% (active) in [2]; 20.6% in assay [3]; -83.5% (active) in assay [4]; -72.2% (active) in assay [5]; -50.1% (active) in assay [6]. Besides, the growth in assay [7] was 36.7%; in assay [8] it was -19.4% (active); in assay [9], -81.6% (active).

With `C#CCNCCCN1C(=O)c2ccc3c4c(ccc(c24)C1=O)C(=O)N(CCCNCC#C)C3=O`, the growth was -45% (active) in assay [1]; -48.6% (active) in [2]; -94.4% (active) in [3]; -67.8% (active) in [4]; -78.5% (active) in assay [5]; -78.4% (active) in [6]. Moreover, the growth in assay [7] was -72.3% (active); in assay [8], -56.9% (active); in assay [9], -86.7% (active).

Take `COc1cc(/C=C2\C(=O)Nc3cc(C)c(O)cc32)cc(OC)c1OC`: the growth in assay [1] is 65.2%; in assay [2] it was 79.8%; in [3], 80%; in assay [4] it was 85.7%; in assay [5], 40%; in [6], 41.6%. Further, the figures for the growth in assay [7] and in assay [8] were 50.1% and 70.1%, respectively.

For the compound `COc1ccc(NC(=O)CCn2cnc3c(cc(-c4ccccc4)n3-c3ccccc3)c2=O)cc1`, the growth was 85.8% in assay [1]; 88.8% in [2]; 109% in assay [3]; 11.2% in assay [4]; 91.8% in assay [5]; 45.1% in assay [6]. The figures for the growth in assay [7], in [8] and in assay [9] were 85.8%, 88.7% and 114%, respectively.

`COc1ccc(C(C)=O)cc1N1C(=O)C2C(C1=O)C1(c3ccccc3)C(=O)C2(c2ccccc2)C(c2ccc(C)cc2)=C1c1ccc(C)cc1` (stereo unspecified): the growth was 42.8% in assay [1]; 32.9% in [2]; 27.6% in assay [3]; 33.4% in [4]; 4.54% (active) in assay [5]; 6.68% (active) in assay [7]. In addition, the figures for the growth in [8] and in assay [9] were 22.1% and 23.4%, respectively.

With `Cc1cnc(C=O)c2cccc([N+](=O)[O-])c12`, the growth in assay [1] was 98.7%; in assay [2] it was 77.7%; in [3], 103%; in [4], 91.7%; in assay [5], 106%; in assay [6], 96%. Besides, the results for the growth in [7], in [8] and in assay [9] were 104%, 99.7% and 106%, respectively.

Take `Nc1ccc(Sc2ccc3c4c2cccc4c(=O)n2c4ccccc4nc32)cc1`: the growth is 37.5% in [1]; 40.6% in assay [2]; 61.8% in assay [3]; 51.2% in assay [4]; 9.47% (active) in assay [5]; 20.6% in assay [7]. The growth in [8] is 37.3%; in [9], 50.8%.

Consider `COc1ccc2nc(C)cc(Nc3ccc(Cl)cc3)c2c1`, for which the growth is 104% in [1]; 99.9% in assay [2]; 95.1% in assay [3]; 104% in [4]; 91.8% in [5]; 105% in assay [6]. In addition, the growth in [7] was 92.2%; in [8] it was 109%; in assay [9] it was 107%.

For the compound `Oc1cc(O)c(Br)cc1Br`, the growth in [1] is 110%; in assay [2], 103%; in assay [3], 91.8%; in assay [4], 105%; in assay [5], 108%; in assay [6], 88.8%. Further, the results for the growth in [7], in [8] and in [9] were 98.9%, 93.1% and 101%, respectively.

Regarding `S=C(Cc1ccc(-c2ccccc2)cc1)N1CCOCC1`, the growth was 104% in [1]; 91.7% in [2]; 96% in [3]; 93.6% in assay [4]; 103% in assay [5]; 89.8% in assay [6]. The growth in [7] was 90.9%; in [8] it was 93.6%; in assay [9], 103%.

Take `CN(C)c1ccc2cc(-c3cc4c(oc3=O)-c3ccccc3OC4O)c(=O)oc2c1` (stereo unspecified): the growth was -3.16% (active) in assay [1]; -14.9% (active) in [2]; 39% in [3]; 12.1% in assay [4]; 56.7% in [5]; -57.2% (active) in assay [6]. The growth was 39.5% in assay [7], -15.7% (active) in assay [8] and -56.2% (active) in assay [9].

For `Cc1nc2cc(-n3c(-c4ccc(F)cc4)nc4ccccc4c3=O)ccc2n1Cc1ccccc1`, the growth is 42.1% in assay [1]; 3.55% (active) in assay [2]; 38.2% in assay [3]; 45.1% in [4]; -38.9% (active) in assay [5]; 44.5% in assay [6]. The growth is -25.4% (active) in assay [7], 7.98% (active) in [8] and 4.23% (active) in assay [9].

Regarding `O=C1CC[C@@H](C(=O)N[C@H]2CSSC[C@@H](C(=O)NCCc3ccccc3)NC(=O)[C@H](Cc3ccccc3)NC(=O)[C@@H]3CCCN3C(=O)[C@@H]3CCCN3C2=O)N1`, the growth is 92.7% in [1]; 87.5% in assay [2]; 115% in assay [3]; 55.1% in [4]; 101% in [5]; 96.2% in [6]. Moreover, the values for the growth in assay [7], in assay [8] and in [9] were 86.2%, 99% and 119%, respectively.

Regarding `C=CCN1C(=O)/C(=C\c2ccc3c(c2)CCC3)SC1=S`, the growth in [1] is 90.3%; in assay [2] it was 96.7%; in assay [3], 106%; in [4], 76.3%; in [5], 107%; in assay [6], -22.1% (active). Moreover, the growth is 105% in [7], 104% in [8] and 109% in [9].

With `CCOC(=O)c1c(O)c2cc(-c3ccccc3)nc(OCC)c2c(=O)n1C`, the growth in [1] was 85.8%; in [2], 79%; in assay [3], 122%; in [4], 93.2%; in assay [5] it was 110%; in assay [6] it was 98.9%. Further, the growth in assay [7] is 99.4%; in assay [8] it was 94%; in assay [9], 117%.

As to `CCN(CC)CCOC(=O)c1ccc(NC(=O)Nc2cccc(Cl)c2)cc1`, the growth was 95.8% in assay [1]; 99.6% in [2]; 103% in assay [3]; 93.4% in [4]; 108% in assay [5]; 86.7% in assay [6]. For the same compound, the growth was 91.4% in [7], 95.5% in [8] and 105% in [9].

In the case of `O=C(CCCC(=O)N/N=C/c1cc(Cl)ccc1O)N/N=C\c1cc(Cl)ccc1O`, the growth in assay [1] is 38.4%; in assay [2] it was 40.7%; in assay [3], 23.7%; in assay [4], 24.1%; in assay [5] it was 10.2%; in assay [6], 18.3%. Besides, the growth in assay [7] was 29.5%; in assay [8] it was 24.8%; in assay [9], 16.3%.

`COc1cc2c3c(cccc3c1)C(=O)N(CCN1CCCC1)C2=O`: the growth in [1] is 32.5%; in assay [2] it was 0.818% (active); in [3], 13.6%; in assay [4], 25.7%; in assay [5], -22% (active); in assay [6], -11% (active). The growth in assay [7] was 6.08% (active); in assay [8], 36.1%; in [9] it was 4.92% (active).

`COc1ccc(/C=C2\CCC3C(CCCC34OCCO4)C2=O)cc1` (stereo unspecified): the growth in [1] is 94.2%; in assay [2] it was 97.8%; in [3] it was 79.5%; in [4], 99.3%; in assay [5], 105%; in assay [6], -1.7% (active). Also, the results for the growth in assay [7], in assay [8] and in assay [9] were 89.7%, 96.2% and 94.5%, respectively.

As for `N/C(=N\O)c1cn(C2OC(CO)C(O)C2O)c2ncnc(N)c12` (stereo unspecified), the growth is -1.68% (active) in assay [1]; 26.4% in assay [2]; 11% in assay [3]; -18.8% (active) in [4]; -44.1% (active) in [5]; -42.9% (active) in assay [6]. For the same compound, the growth was 4.88% (active) in [7], 20.9% in assay [8] and -92.4% (active) in [9].

With `CCC(CCNc1cc(OC)cc2cccnc12)CN1C(=O)c2ccccc2C1=O` (stereo unspecified), the growth in assay [1] is 91.3%; in assay [2], 98.9%; in assay [3] it was 112%; in assay [4] it was 102%; in [5], 138%; in assay [6], 87.5%. Also, the growth is 105% in [7], 104% in assay [8] and 113% in assay [9].

As for `NC1CCC(Nc2nc(NCc3ccc(-c4ccco4)nc3)c3ncn(C4CCCC4)c3n2)CC1` (stereo unspecified), the growth in assay [1] was -18.1% (active); in assay [2], -18.6% (active); in [3], 21.4%; in [4] it was -17.1% (active); in [5] it was 4.97% (active); in [6] it was -70.6% (active). Moreover, the growth in assay [7] was 3.69% (active); in assay [8] it was 8.51% (active); in assay [9], -62.7% (active).

As for `O=S(=O)(O)C1(O)CCCCC1`, the growth in assay [1] was 93.3%; in [2] it was 95.4%; in assay [3], 89.5%; in assay [4] it was 81.8%; in assay [5], 48%; in assay [6] it was 91.7%. For the same compound, the growth in assay [7] is 98.9%; in assay [8], 102%; in assay [9], 96.1%.

For `CC(C)C[C@H](NC(=O)Cn1ccc(Nc2ccccc2)cc1=O)B(O)O`, the growth in [1] was 44.1%; in assay [2] it was -71.1% (active); in assay [3], 91.5%; in assay [4] it was 49.5%; in assay [5] it was 77.3%; in assay [7], 71.4%. Besides, the growth in assay [8] was 33.1%; in [9], 40.8%.

Consider `N#Cc1ncc(-c2cc(F)ccc2F)c(NC2CCCCCC2)n1`, for which the growth in assay [1] was 89.9%; in assay [2], 92.6%; in assay [3], 73.6%; in assay [4], 65.9%; in assay [5] it was 48.5%; in assay [6], 68%. The growth in assay [7] is 78%; in assay [8], 97.6%; in assay [9], 100%.

For `CC(C)c1[nH]nc2c(NCc3ccc(-c4ccccn4)cc3)nc(SCCN(C)C)nc12`, the growth in [1] is -23.8% (active); in assay [2], 2.16% (active); in assay [3], 17%; in [4], -11.2% (active); in assay [5] it was 8% (active); in [6], -48.3% (active). Also, the growth in [7] was 8.6% (active); in assay [8] it was 11.3%; in assay [9] it was -42% (active).

Turning to `O=C1/C(=C/c2ccc(O)cc2)Cc2ccc(Cl)cc21`, the growth in [1] was 69.5%; in [2], 68.1%; in [3], 84.9%; in [4], 95.3%; in assay [5], 84.4%; in assay [10], 77.3%. For the same compound, the figures for the growth in assay [7], in [8] and in [9] were 85.9%, 92.2% and 120%, respectively.

With `NC1CCC(Nc2nc(NCc3ccc(-c4ccccc4O)nc3)c3ncn(C4CCCC4)c3n2)CC1` (stereo unspecified), the growth is -50.2% (active) in assay [1]; -3.35% (active) in assay [2]; 10.1% in assay [3]; -8.3% (active) in [5]; -17.7% (active) in assay [10]; -55.2% (active) in assay [6]. Besides, the values for the growth in [7], in [8] and in assay [9] were -25.2% (active), -38.3% (active) and -70.4% (active), respectively.

Consider `COC1OC2COC(c3ccccc3)OC2C(=O)C1NC(=O)c1ccccc1` (stereo unspecified), for which the growth is 100% in assay [1]; 106% in [2]; 106% in assay [3]; 97.2% in assay [5]; 79.3% in [10]; 95.2% in assay [6]. The growth in assay [7] is 105%; in assay [8], 109%; in [9], 97.2%.

`CCOC(=O)C(CCC1=NC(C)(C)CC(C)O1)C(=O)OCC` (stereo unspecified): the growth in assay [1] was 77.7%; in assay [2], 95.1%; in assay [3] it was 137%; in assay [5], 51.5%; in assay [10] it was 95.3%; in assay [6], 62.5%. For the same compound, the growth in assay [7] is 101%; in assay [8], 107%; in assay [9], 92%.
